Compounds with a hit are over-represented: about 4.1% of the library has one in this group of screens.
DAX1 inh-1: DAX1 (NR0B1) inhibitors, primary screen, cell-based, HEK293, Gal4-DAX1, luciferase luminescence; Nuclear receptor subfamily 0 group B member 1 (Homo sapiens), P51843; HEK293 Gal4-DAX1 luciferase reporter; inhibition, % at 6.75 µM; actives 0.99% (n = 340,000);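 active = inhibition above the mean over all tested compounds plus 3 SD, cut at about 4.2% in these data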;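 also: 0% = DAX1-transfected cells with DMSO and 100% = empty-vector control cells with DMSO; inhibition shows as a rise in luminescence from relieved DAX1 repression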
Target sequence (P51843 207-470 limits assumed): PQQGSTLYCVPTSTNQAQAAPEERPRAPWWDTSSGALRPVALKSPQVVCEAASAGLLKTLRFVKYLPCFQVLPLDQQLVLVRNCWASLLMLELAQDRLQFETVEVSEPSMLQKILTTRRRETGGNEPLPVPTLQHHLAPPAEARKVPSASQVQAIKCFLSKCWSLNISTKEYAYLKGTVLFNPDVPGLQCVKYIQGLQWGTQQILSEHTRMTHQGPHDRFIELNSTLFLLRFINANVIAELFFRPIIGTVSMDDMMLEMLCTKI
hgDAF12 agonist: H. glycines DAF-12 receptor agonists, primary screen, cell-based, luminescence, HEK293, GAL4 fusion, UAS-luciferase | HEK293 GAL4-hgDAF12 UAS-luciferase reporter, agonist luminescence; normalized to butyrate control | activation, % at 6.8 µM | actives 1.8% (n = 370,000) | AID 687014, 2013;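 active = activation above a cutoff set at the mean of all screened compounds plus 3 SD, cut at about 10% in these data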;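 also: 0% = DMSO wells and 100% = sodium butyrate wells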
ssDAF-12 act: S. stercoralis DAF-12 nuclear receptor activators, primary screen, cell-based, luminescence, HEK293, GRIP1 co-expression, lit1-tk-luc | activation, % at 6.8 µM | Nuclear hormone receptor DAF-12 (Strongyloides stercoralis) | HEK293 ssDAF-12/GRIP1 lit1-tk-luc reporter; % of 3 µM dafachronic acid response | actives 1% (n = 370,000) | AID 652126, 2013;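 active = activation above the mean over all tested compounds plus 3 SD, cut at about 0.9% in these data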;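 also: 0% = DMSO-only wells and 100% = 3 µM delta7-dafachronic acid wells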
hcDAF-12 act: H. contortus DAF-12 nuclear receptor activators, primary screen, cell-based, luminescence, HEK293, lit1-tk-luc reporter | HEK293 hcDAF-12 lit1-tk-luc reporter; 0% DMSO, 100% Δ7-dafachronic acid | activation, % at 6.8 µM | actives 1.4% (n = 370,000) | AID 652067, 2013;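 active = activation above the mean of all tested compounds plus 3 SD, cut at about 5.5% in these data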;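 also: 100% = response to 3 µM Δ7-dafachronic acid high control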
DAX1 inh-2: DAX1 (NR0B1) inhibitors on StAR promoter, primary screen, cell-based, luminescence, SF-1 (NR5A1), full-length DAX-1. inhibition, % at 6.8 µM. actives 1.1% (n = 370,000). HEK293T StAR-luciferase reporter, SF-1/DAX-1 repression relief. AID 652010, 2013;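 active = inhibition above the mean over all tested compounds plus 3 SD, cut at about 3.6% in these data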;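 also: 0% = DAX-1 cells with DMSO and 100% = cells lacking DAX-1 with DMSO; higher inhibition means more luminescence from relief of DAX-1 repression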
Active calls of the source: *; / = no result given.

SMILES	DAX1 inh-1	hgDAF12 agonist	ssDAF-12 act	hcDAF-12 act	DAX1 inh-2
O=C(N/N=C\CCc1ccccc1)c1ccco1	2	13*	0	3	2
Cc1ccc(C)c(CN2CCC(CNC(=O)Nc3ccc(Cl)cc3)CC2)c1	6.2*	1	-1	-1	0
CC1CCN(C(=O)CCCOc2ccc(Cl)cc2)CC1	1	3	1.3*	-1	0
CSc1cccc(NC(=O)CSc2ncccc2C(=O)Oc2cccc([N+](=O)[O-])c2)c1	0	3	1.4*	2	0
CCCC1Cc2nc(Cl)c(C#N)cc2CO1 (stereo unspecified)	/	-1	-2	-1	1
Cc1cc2c(NC(=O)Nc3ccccc3)cccc2nn1	5.4*	-1	-1	-2	0
O=C(CCS(=O)(=O)c1ccccc1)Nc1ccc(F)cc1F	/	4	-1	-2	0
COC(=O)c1ccc(NC(=S)Nc2ccccn2)cc1	3	12*	0	2	2
CC(=O)NCc1ccc(C(=O)CN2C(=O)NC3(CCCCC3C)C2=O)s1 (stereo unspecified)	0	12*	-1	1	0
Cc1ccn2cc(-c3cccc(NC(=O)CCC(=O)O)c3)nc2c1	-1	7	-1	2	1
Cc1cc2c(nc1C)CCCN2S(=O)(=O)c1ccccc1	/	-1	-1	-1	2
COc1ccc(Cn2c(O)c(C=Nc3ccc(OC)cc3)c3ccccc3c2=O)cc1	0	-2	-2	-2	0
O=C(Nc1cccnc1Cl)c1cc(-c2ccc(F)cc2)on1	5.0*	-1	-1	0	0
COc1ccc(C(=O)C(=NNc2ccccc2)c2ccc(OC)cc2)cc1	-2	-3	-1	-1	-4
CN(C)c1ccc(/C=N/Nc2cccc(C(=O)O)c2)cc1	-3	12*	0	5	1
COC(=O)[C@]12C[C@H](CC(=O)N3CCN(C(=O)c4ccco4)CC3)C(=O)N(Cc3ccc4c(c3)OCO4)C1=C[C@H](COCc1ccccc1)O[C@@H]2C	/	-1	-2	-1	0
CCN(CC)CCNc1ncnc2c1sc1nc(N3CCOCC3)c3c(c12)CC(C)(C)SC3	0	-1	1.1*	-2	0
CC1CCc2c(sc3ncn(CC(=O)N=Nc4c(O)[nH]c5ccccc45)c(=O)c23)C1 (stereo unspecified)	4.6*	3	0	3	0
O=C(CCS(=O)(=O)c1ccccc1)Nc1ccc(F)cc1Cl	/	2	-1	-2	0
Oc1cc(O)cc(C=Cc2ccc(O)c(O)c2)c1	/	10	0	4	4.3*
COc1cccc(C(=O)Nc2ccc(C)cc2)c1	1	9	1.6*	5	4.0*
CCC(c1nc2ccccc2[nH]1)n1c(=O)c(-c2ccco2)nc2ccccc21 (stereo unspecified)	/	0	-1	-2	0
O=C(Nc1nc2ccccc2[nH]1)c1ccc(OC(F)F)cc1	-2	11*	0	3	1
O=C(Nc1ccc2ccccc2c1)c1ccc2[nH]c(=O)c(=O)[nH]c2c1	1	2	0	6.1*	1
Cc1nc(N)sc1C(=O)N/N=C/c1c[nH]c2ccccc12	-1	11*	-1	5	0
SMILES	DAX1 inh-1	hgDAF12 agonist	ssDAF-12 act	hcDAF-12 act	DAX1 inh-2
Cc1cc(Br)ccc1NC(=O)C1CCN(S(=O)(=O)c2cnc[nH]2)CC1	1	-1	-1	0	-2
CC(C)CCNC(=O)C1COC(O)(C(Cc2ccccc2)NC(=O)[C@@H](NC(=O)OCc2ccccc2)C(C)C)CN1 (stereo partly specified)	/	-2	0	0	/
O=C(/C=C/c1ccccc1)Nc1cccc(C(=O)O)c1	-8	13*	-1	3	4.4*
S=C(c1cccs1)N1CCN(c2ccccc2)CC1	5.7*	-1	-1	2	0
COc1ccc(Cc2c(C)nc(N)nc2Cl)cc1	0	-1	1.7*	-1	0
CS(=O)(=O)Nc1ccc(C2=NN(S(C)(=O)=O)C(c3ccc4c(c3)OCO4)C2)cc1 (stereo unspecified)	2	11*	-1	1	3
CC(=O)Nc1ccccc1C(F)(F)F	4.3*	1	-1	0	0
CCCCS/C(N)=N/N=C/c1ccccc1O	1	8	0	3	2
CCN1CCN(c2ccc(S(=O)(=O)N3CCOCC3)cc2NC(=O)c2ccc(C(F)(F)F)cc2)CC1	5.9*	2	-1	-1	0
CCN(C(=O)CSc1nccc(=O)[nH]1)C1CCCCC1	0	0	-1	-1	0
COc1ccccc1C=NNC(=O)CSc1nc2ccccc2n1Cc1ccc(Cl)cc1	/	-1	-2	1	0
O=C(Nc1ccccc1)SC1CCCCC1	2	12*	0	3	1
CCNc1nc(-c2cc(C)n(Cc3ccco3)c2C)cs1	5.0*	0	0	3	0
COc1ccccc1CNC(=O)CN1C(=O)c2ccccc2S1(=O)=O	4.5*	1	-1	3	0
O=S1(=O)CC=C(CSC(=S)NC2CCS(=O)(=O)C2)C1 (stereo unspecified)	4.3*	4	0	-1	0
O=[N+]([O-])c1ccc(COc2ccccc2CO)cc1	/	7	-1	0	2
O=C1C[C@@H](C(=O)Nc2ccc(Cl)cc2)[C@@H](c2ccccc2)O1	/	-2	-2	0	-1
N/C(=N/OC(=O)c1cccc([N+](=O)[O-])c1)c1cccc([N+](=O)[O-])c1	-1	1	-2	-2	0
COc1cc(N=Nc2ccccc2C(=O)O)ccc1O	-1	-2	-1	-2	0
Cc1cc(C(=O)OCc2nc3ccccc3s2)c(C)o1	1	7	-1	4	0
c1ccc(CN2CCC3CC2c2cc(N4CCCCC4)ccc23)cc1 (stereo unspecified)	0	3	-1	-2	0
C[C@H](NS(=O)(=O)c1ccc([N+](=O)[O-])cc1)C(=O)NCCNC(=O)[C@@H](C)NS(=O)(=O)c1ccc([N+](=O)[O-])cc1	/	-2	-1	-1	/
COc1ccc(C2CC(=O)C(c3ccc4ccccc4c3)=CN2Cc2ccccc2)cc1 (stereo unspecified)	/	3	-1	-1	-1
